Experimental data taken from PubChem BioAssay.
Entries with a potency or affinity are not part of this list. Active and inactive are the calls of the source.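 Rule for the calls: active = signal drop whose fitted half-maximal concentration is at most twice the top valid dose, in every test run; inconclusive = mixed calls across runs, poor fit, or flat 30 to 70% inhibition; inactive = wrong direction, flat within 30%, or potency beyond limit.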

Test: cytotoxicity in PAX8-dependent RMG-1 cells, dose response, cell-based, cherry-pick (AID 687029);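 note: cells exposed to compound for 96 hours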
Conditions: RMG-1 viability, CellTiterGlo ATP luminescence, 96 h; series mostly up to 35 µM

| SMILES | outcome |
| --- | --- |
| C[C@@H]1CN([C@@H](C)CO)C(=O)Cc2cc(N(C)C)ccc2O[C@H]1CN(C)Cc1ccc(Oc2ccccc2)cc1 | inactive |
| C[C@H](CO)N1C[C@H](C)[C@H](CN(C)Cc2ccc3c(c2)OCO3)Oc2ccc(NC(=O)Nc3cccc4ccccc34)cc2C1=O | inactive |
| COc1ccccc1C#Cc1ccc2c(c1)O[C@H](CN(C)Cc1cccnc1)[C@H](C)CN([C@H](C)CO)S2(=O)=O | inactive |
| C[C@@H]1CCCCO[C@H](CN(C)Cc2ccc(C(F)(F)F)cc2)[C@H](C)CN([C@H](C)CO)C(=O)c2cc(NS(=O)(=O)c3ccc(F)cc3)ccc2O1 | inactive |
| CN1c2ccc(-c3ccc(C#N)cc3)cc2[C@@H]2[C@@H](CCN2C(=O)NC2CCCCC2)[C@@H]1CO | inactive |
| Cc1ccc(S(=O)(=O)Nc2ccc3c(c2)C(=O)N([C@@H](C)CO)C[C@H](C)[C@H](CN(C)Cc2ccc(C(F)(F)F)cc2)OCCCC[C@@H](C)O3)cc1 | inactive |
| Cc1ccc(S(=O)(=O)N(C)C[C@H]2Oc3ccc(NC(=O)Nc4ccc(C(F)(F)F)cc4)cc3CC(=O)N([C@@H](C)CO)C[C@H]2C)cc1 | inactive |
| CCCN(C)C[C@H]1OCCCC[C@@H](C)Oc2ccc(NC(=O)c3ccccc3)cc2C(=O)N([C@H](C)CO)C[C@H]1C | inactive |
| C[C@@H]1CCCCO[C@H](CN(C)Cc2ccc(Cl)c(Cl)c2)[C@@H](C)CN([C@@H](C)CO)C(=O)c2cc(NS(=O)(=O)c3ccc(Cl)cc3)ccc2O1 | inactive |
| C[C@@H]1CN([C@H](C)CO)C(=O)c2c(c3ccccc3n2C)-c2ccccc2CO[C@H]1CN(C)C(=O)Nc1cccc(C(F)(F)F)c1 | inactive |
